Results reported in PubChem BioAssay.

test: blockers of RIG-like receptor reporter activation – cell-based, Sendai virus stimulus, luciferase, 10K MLSCN set, TLR/RLR signaling modifier project, primary screen (AID 602276); conditions: HEK293 RL24 IRF3 luciferase reporter, at 10 µM, hits give high values;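 active = inhibition at or above 50% at 10 µM; inactive = inhibition below 50%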;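 also: firefly luciferase from ISG56 promoter only with Renilla not read in this screen; 0% = Sendai virus plus DMSO and 100% = medium plus DMSO without virus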

inhibition, inactive:
O=C(Oc1cccc2cccnc12)c1cccc(-n2cnnn2)c1 15%, Cc1cc(C(N)=O)c2cc(Br)ccc2n1 4.62%, Cc1nc2ccc(S(=O)(=O)NC(C(=O)NCc3cccs3)C(C)C)cc2s1 (centres undefined) -5.51%, CCN(CC)c1ccc(NC(=O)CN2C(=O)CC(C)(C)S(=O)(=O)c3ccccc32)c(C)c1 10.9%, O=c1[nH]cnc2c1nc(SCc1ccccc1)n2C1OC(CO)C(O)C1O (centres undefined) 10.8%, Cc1ncc(CSc2nc3ccccc3[nH]2)c(N)n1 4.12%, CN(C(=O)c1ccccc1Cl)c1ccccc1 15%, CCCSc1nc(N)c(C#N)c(-c2ccc(C)cc2)c1C#N 3.6%, CC1(C)CC(=O)C2=C(C1)NC(=O)CC2C(=O)NCc1ccc(F)cc1 (centres undefined) 7.38%, CCN(CC)CCCN1C(=O)C(=O)/C(=C(/O)c2ccc3c(c2)OCO3)C1c1ccccn1 (centres undefined) -5.97%, CCOC(=O)C1CCN(c2cc(C)nc3cc(-c4cccc(F)c4)nn23)CC1 -8.57%, COCCNC(=O)C(c1ccc(C)o1)N(Cc1ccc(OC)cc1)C(=O)Cn1nnc2ccccc21 (centres undefined) 10.1%, CCN1CCN(c2ncnc3c2cnn3-c2ccc(C)cc2C)CC1 10.8%, Cc1cccc(C2c3c(n(C)c(=O)n(C)c3=O)N=C3c4ccccc4C(=O)C32)c1 (centres undefined) 16%, CCOC(=O)c1cc2c(=O)n3ccccc3nc2n(CCCOC)c1=NC(C)=O 1.75%, CCOc1ccccc1CNC(=O)CCN1C(=O)COc2ccccc21 12.2%, COc1cc2c(cc1OC)CN(C(=O)CSc1nc3[nH]ncc3c(=O)n1-c1ccccc1)CC2 11%, O=C(O)C1CC=CCC1C(=O)NCc1ccccc1 (centres undefined) 10%, CCCNc1nc2c(c(=O)n(C)c(=O)n2C)n1Cc1cccc(C)c1 3.02%, Cc1ccc2c(c1)NC(=O)C(CC(=O)NC1CCCCC1C)O2 (centres undefined) 9.73%, Cc1cccc(N2CCN(C(=O)CCn3c(=S)[nH]c4cc5c(cc4c3=O)OCO5)CC2C)c1 (centres undefined) 9.48%, CC1CN(Cc2nc3c(c(=O)[nH]c(=O)n3C)n2CC(N)=O)CC(C)O1 (centres undefined) 12.8%, Cc1[nH]nc(N=CC2=C(O)CC(C)(C)CC2=O)c1-c1ccccc1 -16.8%, Cc1ccc(N2C(=O)c3ccccc3C2O)nc1 (centres undefined) 48.3%
